PubChem BioAssay AID2013 (Sanford-Burnham Center for Chemical Genomics, 2009)
Out of some 290,000 compounds screened, about 370 (0.13%) were called active.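 The calls were made as follows: active = spots per cell inhibited over 60%, with over 100 cells counted and total cytoplasm intensity under 500,000; inconclusive = wells with under 100 cells, flagged as likely toxic; inactive = the rest.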 Only a selection was taken, and actives are over-represented in it overall. Potency and affinity values are given separately.

Target: G-protein coupled receptor 55 (Homo sapiens) (UniProt Q9Y2T6)
Test: inhibition of LPI-stimulated GPR55 beta-arrestin translocation – imaging, U2OS, beta-arrestin-GFP, LPI agonist, primary screen (AID 2013);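 also: U2OS cells stably carrying GPR55 and arrestin-GFP stimulated by 5 µM LPI near EC80; imaged beta-arrestin-GFP aggregate spots per cell after agonist stimulation; plate controls were LPI-stimulated DMSO wells for no effect and DMSO wells without LPI for full effect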
Settings: LPI antagonism, at 10 µM, hits give high values

Sequence of G-protein coupled receptor 55 (Homo sapiens) (Q9Y2T6 whole entry, looked up): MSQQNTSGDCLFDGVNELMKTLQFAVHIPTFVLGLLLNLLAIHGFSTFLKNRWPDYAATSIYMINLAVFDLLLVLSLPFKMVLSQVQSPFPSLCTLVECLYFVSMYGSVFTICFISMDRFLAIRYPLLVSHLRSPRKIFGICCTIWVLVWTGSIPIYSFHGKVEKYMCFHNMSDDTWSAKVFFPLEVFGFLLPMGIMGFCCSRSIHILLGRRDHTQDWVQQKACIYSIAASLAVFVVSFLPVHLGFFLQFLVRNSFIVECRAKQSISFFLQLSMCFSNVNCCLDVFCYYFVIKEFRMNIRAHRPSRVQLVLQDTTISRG

| Structure (SMILES) | inhibition |
| --- | --- |
| CN1CCN(CC(O)Cn2c3ccccc3c3ccccc32)CC1 (stereo not drawn) | -3.3% (inactive) |
| CCOC(=O)CCNC(=O)N1CCCC(N(C)CCc2ccc(OC)c(OC)c2)C1 (stereo not drawn) | 6.3% (inactive) |
| COc1ccc(/C=c2\s/c(=C(/C#N)C(=O)NCc3ccco3)n(-c3ccccc3)c2=O)cc1 | 2.8% (inactive) |
| CCOC(=O)c1c(C)n(C)c2ccc(OC)c(NC(=O)CN3CCC(C(=O)OCC)CC3)c12 | -6.7% (inactive) |
| COc1cc2c(cc1OC)-c1nc3ccccc3c(=O)n1C(C)(C)C2 | 4.8% (inactive) |
| CCOC(=O)c1cnc(SC)nc1Oc1cccc(NC(=O)c2cccc(Cl)c2Cl)c1 | 9.1% (inactive) |
| CC(c1ccccc1C(O)c1ccccc1)N(C)C (stereo not drawn) | 28.9% (inactive) |
| CC(NC(=O)C12CC3CC(CC(C3)C1)C2)c1ccc2c(c1)OCCO2 (stereo not drawn) | 3% (inactive) |
| CCCn1cc(CN2CCC(n3nccc3NC(=O)c3ccc4c(c3)OCO4)CC2)c(C)n1 | 6% (inactive) |
| COc1ccc(C(OC(=O)c2ccco2)C(=O)NCc2ccco2)cc1 (stereo not drawn) | 14.6% (inactive) |
| Cc1nn(C(C)(C)C)c(OC(=O)c2ccco2)c1Sc1ccccc1 | 7% (inactive) |
| O=C(NC(NC(=S)Nc1ccccc1C(=O)O)C(Cl)(Cl)Cl)c1ccco1 (stereo not drawn) | 15.9% (inactive) |
| COc1ccc2[nH]c(=O)c(COC(=O)c3ccco3)cc2c1 | -0.6% (inactive) |
| COc1cccc(NC(=O)COC(=O)CC(NC(N)=O)c2ccc(Cl)cc2)c1 (stereo not drawn) | -13.8% (inactive) |
| CC(c1ccccc1C(O)(c1ccccc1)c1ccccc1)N(C)C (stereo not drawn) | 6.4% (inactive) |
| Cc1ccccc1NC(=O)CSC(N)=O | 1.9% (inactive) |
| Cc1ccc(NS(=O)(=O)c2cc(C(=O)O)ccc2Cl)cc1 | 5.6% (inactive) |
| CC(=O)Nc1ccc(NC(=O)CC23CC4CC(CC(C4)C2)C3)cc1 | 55.6% (inactive) |
| O=C(CC12CC3CC(CC(C3)C1)C2)NC(=S)NCc1ccccc1 | 53% (inactive) |
| COc1cc(/C=N/OCC(=O)NC2CCCCC2C)ccc1OCc1ccc(Cl)cc1 (stereo not drawn) | -3.5% (inactive) |
| CCOC(=O)/C(=C\c1ccccc1)C(=O)c1cc(C(C)=O)c(Nc2ccccc2)s1 | -0.8% (inactive) |
| CNC(=S)N(CCc1c(C)[nH]c2ccc(Cl)cc12)Cc1cccs1 | 79.7% (active) |
| CC(C)(NC(=O)N1CCCC1)c1cccc(C(C)(C)NC(=O)N2CCCC2)c1 | 0.9% (inactive) |
| CCOC(=O)C(C)(C)NS(=O)(=O)c1ccc(Cl)c([N+](=O)[O-])c1 | 6.3% (inactive) |
| COc1ccc(/C=C/C(=O)NCc2ccccn2)cc1OC | -3% (inactive) |

| Structure (SMILES) | inhibition |
| --- | --- |
| CCN(CC)S(=O)(=O)c1cc(C(=O)Nc2cc(C)[nH]n2)ccc1Cl | 17.6% (inactive) |
| CC(C(=O)Nc1cccnc1)n1cc([N+](=O)[O-])cn1 (stereo not drawn) | 9.4% (inactive) |
| COc1cccc(OC)c1C1=NC(C)(C)CO1 | 6.1% (inactive) |
| CN1/C(=C\C(=O)CSc2cccc[n+]2[O-])C(C)(C)c2ccccc21 | 0.8% (inactive) |
| CC(NC(=O)CCCCCNC(=O)N1CCn2c1nc1ccccc12)c1ccccc1 (stereo not drawn) | 2.2% (inactive) |
| CCOc1ccc(CN2CCN(CC(O)Cn3c4ccccc4c4ccccc43)CC2)cc1 (stereo not drawn) | 79.4% (active) |
| CC(=O)N1CCN(c2ccc(NC(=O)c3ccc(F)cc3)cc2)CC1 | 4.7% (inactive) |
| CC(C)(C)C1=CC=C(C(C)(C)C)C(=O)C1=O | -11.4% (inactive) |
| CCOC(=O)/C(C#N)=C\c1cccnc1 | 0.9% (inactive) |
| CC1CC(N(C(=O)c2ccco2)c2ccccc2)c2ccccc2N1 (stereo not drawn) | 10.3% (inactive) |
| CC(=O)N1CCN(S(=O)(=O)c2ccc(C)cc2)C1c1ccc(N(C)C)cc1 (stereo not drawn) | 3.3% (inactive) |
| COc1ccccc1/C=C(/C#N)C(=O)O | 7% (inactive) |
| COc1ccc2c(c1)NC(c1cc(Cl)cc(Cl)c1O)c1cccn1-2 (stereo not drawn) | 3.9% (inactive) |
| Cc1nc2ccc(S(=O)(=O)NC(C(=O)Nc3nccs3)C(C)C)cc2s1 (stereo not drawn) | 17.8% (inactive) |
| CCn1c(SCC(=O)Nc2ccc(OC)cc2)nnc1-c1ccco1 | 2.2% (inactive) |
| CC(C)N(C(=O)CSc1nc2ccccc2n1Cc1ccccc1)C(C)C | 2% (inactive) |
| CCN(CC(O)Cn1c2ccccc2c2ccccc21)S(=O)(=O)c1ccc(C)cc1 (stereo not drawn) | 22.4% (inactive) |
| N#Cc1c(N)nc2c(c1-c1ccccc1)CCC2 | -2.3% (inactive) |
| CC(C)Nc1nc(Cl)nc(NCCOc2ccccc2)n1 | 1.4% (inactive) |
| CCN(C(=O)CSc1nc(-c2ccccc2)c(-c2ccccc2)[nH]1)C1CCS(=O)(=O)C1 (stereo not drawn) | 15.5% (inactive) |
| Oc1ccc(-c2n[nH]c(C(F)(F)F)c2-c2ccccc2)c(O)c1 | 20.9% (inactive) |
| C#CCOCCOCCOCCNc1nc(N2CCN(C(=O)[C@H](CCC(=O)O)n3cc(C(N)CC(C)C)nn3)CC2)nc(N2CCN(C(=O)[C@H](Cc3ccc(O)cc3)n3cc(C(N)[C@H](C)CC)nn3)CC2)n1 (stereo partly drawn) | 13% (inactive) |
| Cc1ccc(N2C(=O)CSC23C(=O)Nc2ccccc23)cc1 (stereo not drawn) | 17.5% (inactive) |
| COc1ccc(Cl)cc1-n1c(C)cc(C=O)c1C | -3.7% (inactive) |
| Nc1nonc1-n1nnc(C(=O)N/N=C/c2ccccc2Cl)c1-c1ccc2c(c1)OCO2 | -3.5% (inactive) |

| Structure (SMILES) | inhibition |
| --- | --- |
| CC(C)CCN(Cc1ccco1)S(=O)(=O)c1ccc(-c2ccc(=O)[nH]n2)s1 | 12.8% (inactive) |
| Cc1ccc(-c2nnc(Oc3ccc(NC(=O)c4ccccc4)cc3)c3ccccc23)cc1 | 9.6% (inactive) |
| O=C1NC(c2ccccc2)=NC1(Nc1ccccn1)C(F)(F)F (stereo not drawn) | 13.1% (inactive) |
| Cc1ccc(/C=N/NC(=O)c2nnn(-c3nonc3N)c2C(C)C)s1 | 4% (inactive) |
| O=C1CC(NC(=O)c2ccc(Cl)cc2)C(=O)N1 (stereo not drawn) | 8% (inactive) |
| COc1ccc(C2c3ccc(O)cc3Oc3ncn(Cc4ccco4)c(=N)c32)cc1OC (stereo not drawn) | 33% (inactive) |
| COc1cc(/C=N/NC(=O)c2cc(C3CC3)[nH]n2)ccc1O | 6.5% (inactive) |
| Cc1ccc(/C=N/Nc2nc(C)cc(C)n2)cc1 | 0.6% (inactive) |
| COc1ccc(C(CCNCc2ccccc2)c2ccc(F)cc2)cc1 (stereo not drawn) | 37.5% (inactive) |
| COc1ccc(C2c3ccc(O)cc3Oc3ncn4nc(-c5ccncc5)nc4c32)cc1OC (stereo not drawn) | 5.3% (inactive) |
| CC(C)(C)c1ccc(O)c(N=Cc2cc3c(cc2[N+](=O)[O-])OCO3)c1 | -3.2% (inactive) |
| Cc1ccc(-c2ccccc2[C@@H]2C[C@H]3CN(C)C(=O)[C@]34CCCN24)o1 | -2.8% (inactive) |
| O=C(c1cc2cc(Br)ccc2o1)N1CCN(c2ccccc2)CC1 | 5.9% (inactive) |
| COc1ccc(C2=NN(c3ccccc3)C(=O)/C2=C\c2ccc(O)c(OC)c2)cc1 | -6.3% (inactive) |
| O=C(c1ccco1)N(CCCN1CCOCC1)c1nc(-c2ccc(F)cc2)cs1 | 28.3% (inactive) |
| c1cc2c3c(cccc3c1)C(N1CCCCC1)=N2 | 3.4% (inactive) |
| O=C1N=C(N2CCOCC2)S/C1=C\c1ccc(-c2ccccc2Cl)o1 | -0.9% (inactive) |
| COc1ccc(N2C(=O)CCC2=O)c(OC)c1 | 1.4% (inactive) |
| Cc1ccc(N/N=C(\C#N)C(=N)N2CCCCCC2)cc1 | -5% (inactive) |
| c1ccc2c(c1)OCC(c1csc3ncnc(N4CCCC4)c13)O2 (stereo not drawn) | 26.4% (inactive) |
| CSc1nc(Cl)c(C#N)c(-c2ccc(C)cc2)n1 | 68.5% (active) |
| COc1ccc2oc(C(=O)OCC(=O)NC(C)c3ccccc3)c(C)c2c1 (stereo not drawn) | -1.9% (inactive) |
| CC(=O)c1ccc(N2CCN(C3CCC(C(C)(C)C)CC3)CC2)cc1 (stereo not drawn) | 9% (inactive) |
| C=CCN(c1ccccc1)S(=O)(=O)c1c(C)[nH]c(=O)[nH]c1=O | 0.3% (inactive) |
| O=C(NCC1CC1)Nc1ccc(Cl)cc1 | 10.7% (inactive) |

| Structure (SMILES) | inhibition |
| --- | --- |
| Cc1ccc(NC(=O)C2C3C=CC4(O3)C2C(=O)N(CCCN2CCCCC2)C4C(=O)NC2CCCCC2)cc1C (stereo not drawn) | 1.2% (inactive) |
| O=C(CSc1nc2ccccc2o1)Nc1ccccc1N1CCOCC1 | -2.4% (inactive) |
| Cn1c(=O)c2c(ncn2Cc2nnc(N)s2)n(C)c1=O | 3.3% (inactive) |
| COc1cc(/C=C/C(=O)OCN2C(=O)c3ccccc3C2=O)ccc1OC(F)F | 0.4% (inactive) |
| COC(=O)c1cnc(SCC(=O)c2ccccc2)n1C | 2% (inactive) |
| COC(=O)C1=C(C)N(Cc2ccc(OC)cc2)C(=O)/C1=C\c1ccco1 | 0.4% (inactive) |
| N=c1c(C(=O)NCc2ccco2)cc2c(=O)n3ccccc3nc2n1C1CCCC1 | 7.5% (inactive) |
| CCOC(=O)c1cnc2c(c(C)nn2C)c1Oc1ccc(OC)cc1 | 24.7% (inactive) |
| NC(=O)c1cc(-c2ccccc2)nc(N2CCCCCC2)n1 | -8.5% (inactive) |
| COc1ccc(-c2csc(Nc3cccc(C)n3)n2)cc1C | 13.8% (inactive) |
| Cc1ccccc1NC1=C/C(=N\S(=O)(=O)c2cccs2)c2ccccc2C1=O | -11.4% (inactive) |
| O=C(CCn1ccnc1)Nc1cc(Cl)ccc1O | 4.7% (inactive) |
| C=CCc1c(C)nc(-c2ccccc2)nc1N/N=C(\C)c1ccccc1 | 8.1% (inactive) |
| COc1ccc(OC)c(-c2csc(NC(=O)c3ccc(OCC4CCCO4)cc3)n2)c1 (stereo not drawn) | -3% (inactive) |
| COC(=O)C1C(C(=O)OC)C1(c1ccccc1)c1ccccc1 (stereo not drawn) | 5.7% (inactive) |
| CCn1nc([N+](=O)[O-])c2c(-c3nc4ccccc4o3)c(N)n(CCCOC)c2c1=O | 98.4% (active) |
| Cc1sc2nc(CC(=O)NN)[nH]c(=O)c2c1C | 6.8% (inactive) |
| COc1ccc(C2CCCN2CC(O)COc2ccccc2C(C)C)cc1 (stereo not drawn) | 5.6% (inactive) |
| O=C(CNC1CCCCC1)N1CCc2ccccc2C1 | -1.3% (inactive) |
| Cc1c(NC(=O)CN2C(=O)NC(CCc3ccccc3)C2=O)c(=O)n(-c2ccccc2)n1C (stereo not drawn) | 13.9% (inactive) |
| COc1ccc2c(C)cc(SCn3nnc4ccccc4c3=O)nc2c1 | -3.7% (inactive) |
| O=C(N/C=C/c1ccc(Cl)cc1)NCc1ccc(Cl)cc1 | 9% (inactive) |
| CCc1ccc2oc(C(=O)NC3CCS(=O)(=O)C3)cc(=O)c2c1 (stereo not drawn) | 0.2% (inactive) |
